High-throughput results: PubChem, several laboratories
tim10-1 inh: growth inhibitors of tim10-1 mutant yeast | S. cerevisiae tim10-1 ts strain growth, BacTiter-Glo, 24 h | inhibition, % at 20 µM | 330,000 tested, 2.2% active;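 active means inhibition of at least 40%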;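 further: mutant grown at 25 °C; 0% = DMSO wells with yeast and 100% = wells holding no yeast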
SKKanGAS inh: blocks kanamycin growth of S. pyogenes SKKanGAS strain; BacTiter-Glo, 6 h; inhibition, % at 7.5 µM; 300,000 tested, 1.3% active;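 active means mean replicate score, as percent of positive control median, at least 50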;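 further: strain carries kanamycin resistance gene driven by streptokinase promoter and grows in 40 µg/ml kanamycin; loss of luminescence reflects streptokinase promoter inhibition or plain growth inhibition; 0% = median of DMSO wells and 100% = positive control at its reference dose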
NALP3 yeast inh: inhibitors of NALP3 inflammasome in yeast. Yeast reconstituted NLRP3/ASC/caspase-1, beta-gal luminescence, 24 h. inhibition, % at 10 µM. 330,000 tested, 0.39% active;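 active means inhibition of 50% or more; inactive means inhibition below 50%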;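 further: plate controls were induced DMSO wells for no effect and uninduced yeast grown without galactose for full effect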
TIM10 inh: inhibits growth of TIM10 yeast strain | S. cerevisiae TIM10 strain growth, BacTiter-Glo luminescence, 24 h | inhibition, % at 10 µM | 330,000 tested, 1.4% active;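 active means inhibition of 40% or more at the single tested concentration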;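 further: wild-type TIM10 isogenic control strain grown at permissive 25 °C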
PfHsp90 set2: reduces growth (ATP signal) of yeast expressing P. falciparum Hsp90 | S. cerevisiae expressing PfHsp90, BacTiter-Glo ATP, 48 h; yeast lacking PDR1 and PDR3 efflux regulators | inhibition, % at 9.4 µM | 310,000 tested, 0.32% active;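 active means every replicate shows inhibition above about 80%, whatever the replicate mean, limit read from the data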;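 further: 0% = DMSO neutral controls and 100% = 20 µM radicicol positive controls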
tim23-1 inh: tim23-1 yeast growth inhibition. inhibition, % at 20 µM. 330,000 tested, 1.3% active. S. cerevisiae tim23-1 growth, BacTiter-Glo luminescence, 24 h. AID 463212;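 active means growth inhibition of the mutant yeast at or above 50%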;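 further: temperature-sensitive mutant grown at 25 °C; plate controls were DMSO-treated mutant yeast for no effect and medium wells lacking yeast for full effect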
Starred values were filed as active, the others as inactive; · = no result shown. The list is not random: actives were taken first. Their share in the collection is about 4.6%.

SMILES | tim10-1 inh | SKKanGAS inh | NALP3 yeast inh | TIM10 inh | PfHsp90 set2 | tim23-1 inh
CCCCN(C)S(=O)(=O)c1ccc(C(=O)Nc2nnc(-c3cccs3)o2)cc1 | 16 | 101* | 11 | 1 | · | 5
Cc1cccc(OCC(=O)Nc2ccc3c(c2)C(=O)NC3=O)c1 | 11 | 0 | 1 | 18 | -3 | 29
COc1ccc(CCNS(=O)(=O)CCNC(=O)c2ccc(OC)cc2)cc1 | -15 | -8 | 23 | 3 | -15 | -8
CCCCCCc1nc2ccccc2c(=O)n1NC(=O)c1c(O)c2c(n(CC(C)C)c1=O)CCCC2 | 0 | 57* | 1 | 7 | -24 | 19
COc1cc(OC)cc(C(=O)Nc2cccc(-c3ccc(N4CCOCC4)nn3)c2)c1 | -1 | 55* | 19 | 6 | -10 | 14
CC1=C(C)/C(=N\OS(=O)(=O)c2ccc(C)cc2)C=CC1=O | · | · | · | · | 110* | ·
COc1ccc2c3c(ccc2c1)C(=O)/C(=C/O)CC3 | · | · | · | · | 107* | ·
O=C(Nc1nc(-c2ccccn2)cs1)c1ccco1 | 13 | 59* | -4 | 3 | -10 | -29
O=C(Nc1ccc(S(=O)(=O)N2CCCC2)cc1)c1cccs1 | 25 | 5 | 13 | 17 | -19 | 23
CCCCC(=O)NC(=S)NNC(=O)c1ccc(Cl)cc1Cl | · | 90* | · | · | -5 | ·
O=C(/C=C/c1cn(-c2ccccc2)nc1-c1ccccc1)Nc1ccc(C(=O)O)cc1 | 11 | 50* | -6 | 8 | -35 | 13
O=C(O)c1cccc(-n2sc3ccccc3c2=O)c1 | 1 | · | 23 | 2 | -3 | 9
O=C(/C=C/c1ccc(Cl)cc1)Nc1ccccc1N1CCOCC1 | 4 | -10 | 8 | 12 | -6 | -1
CC(=O)O[C@H]1CC[C@]2(C)[C@H]3CC=C4[C@@H]5[C@@H](C)[C@H](C)CC[C@]5(C(=O)O)CC[C@@]4(C)[C@]3(C)CC[C@H]2C1(C)C | 17 | 107* | 2 | -1 | · | 11
C=CCn1c(C)cc(C(=O)CSc2nnc(NCc3ccccc3)s2)c1C | · | · | · | · | 111* | ·
O=C(CCl)Nc1ncc(S(=O)(=O)c2ccc([N+](=O)[O-])cc2)s1 | 16 | · | 5 | 5 | -28 | 32
COc1ccccc1/C=C/c1ccc2cccc(O)c2n1 | 15 | 97* | 10 | 16 | -26 | 13
COc1ccc(S(=O)(=O)NCC(c2ccc(C)cc2)N2CCN(C)CC2)cc1 (configuration not stated) | 9 | 9 | 5 | 13 | 13 | 11
COc1ccc(C(=O)Nc2cccc(-c3ccc(N4CCOCC4)nn3)c2)cc1 | 15 | 52* | 8 | 2 | · | 17
C[C@H](NC(=O)c1nc[nH]c1C(=O)N[C@@H](Cc1ccccc1)C(=O)OC(C)(C)C)c1ccccc1 | 27 | 54* | 26 | 21 | 4 | 25
Cc1c(C(=O)Nc2nccs2)sc2nc(-c3cccs3)cc(C(F)(F)F)c12 | 0 | 95* | 12 | -2 | · | 7
CCn1nc(C)c(CNC(=O)CC2C(=O)NCCN2CC(C)(C)C)c1C (configuration not stated) | 0 | -1 | -11 | -12 | -19 | 9
Clc1nc(NC2CCCCC2)c2cn[nH]c2n1 | · | · | · | · | -2 | ·
CS(=O)(=O)c1ccc2nc(NC(=O)c3ccc(NS(=O)(=O)c4ccc(F)c(F)c4)cc3)sc2c1 | 5 | 85* | 1 | 22 | -29 | -1
Cc1cccc(N2CCN(C(=O)Cn3sc4nc(C)cc(C)c4c3=O)CC2C)c1 (configuration not stated) | -48 | -2 | -6 | -6 | 167* | -2
SMILES | tim10-1 inh | SKKanGAS inh | NALP3 yeast inh | TIM10 inh | PfHsp90 set2 | tim23-1 inh
Cc1cc(NC(=O)C(C)SCC(=O)Nc2nc3c(F)cc(F)cc3s2)no1 (configuration not stated) | 13 | · | 10 | -2 | -12 | 4
Cn1c(N)c(C(=O)COC(=O)CCc2c[nH]c3ccccc23)c(=O)n(C)c1=O | -2 | 63* | 6 | 2 | 5 | -13
CCN(CC(=O)Nc1ccccc1OC)C(=O)CN1C(=O)NC(C)(c2ccccc2)C1=O (configuration not stated) | -11 | · | 9 | -10 | 9 | -19
O=C(Cc1ccccc1)NN=Cc1ccccc1 | · | · | · | · | -25 | ·
CC1=NN(c2ccc([N+](=O)[O-])cc2)C(=O)/C1=C\N(C)C | 34 | 56* | 18 | 13 | -17 | 35
N#CC1(NC(=O)Cn2ncc(Cl)c(Cl)c2=O)CCCCC1 | 0 | -12 | -2 | -5 | -5 | -13
Cc1cc(NC(=S)N(Cc2ccc(Cl)cc2)Cc2ccc(C(=O)O)cc2)ccc1Cl | 14 | 64* | 3 | 17 | -40 | 26
CC(=O)NC(c1cccc([N+](=O)[O-])c1)c1ccc2cccnc2c1O (configuration not stated) | -16 | 60* | 15 | -64 | 33 | 36
COc1ccc(OCCCC(=O)OCC(=O)N2CCN(S(=O)(=O)c3ccc(C)cc3C)CC2)cc1 | · | · | · | · | 16 | ·
NC(=O)c1ccc(Oc2ccc3c(c2)CCC3)c([N+](=O)[O-])c1 | 6 | 3 | 11 | 18 | -42 | 29
COc1cc(/C=N/Nc2ccc(Cl)c(C(=O)O)c2)ccc1OC(=O)c1ccccc1F | 11 | 21 | -5 | 22 | 11 | 37
CC1Oc2cc3oc4c(O)c5c(cc4c(=O)c3c(O)c2C1(C)C)C=CC(C)(C)O5 (configuration not stated) | 13 | 70* | -1 | 10 | · | 24
Cn1c(/C=N/n2cnnc2)nc2ccccc21 | 4 | 2 | 16 | 11 | -1 | 6
O=C(NC(NC(=S)Nc1ccc(Cl)c(Cl)c1)C(Cl)(Cl)Cl)c1ccco1 (configuration not stated) | 17 | 74* | 17 | 11 | 4 | 6
O=C(O)c1ccc(-c2nc(-c3ccc(Cl)c(Cl)c3)cs2)cc1 | 31 | 57* | 17 | 30 | 3 | 14
CCOc1ccccc1OCC(=O)NCCc1ccc(S(N)(=O)=O)cc1 | 8 | -12 | 7 | -11 | · | 14
O=C(Nc1nnc(-c2ccc(Cl)cc2)o1)c1nc2ccccc2s1 | 10 | 94* | 16 | 8 | -37 | -12
